# From PubChem BioAssay
# Calls of active or inactive are those of the source.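 Rule for the calls: active = Her2 level under about 52% in both replicate screens, with viability over 70% of control (limit read from the data); inconclusive = Her2 under the limit in one screen only, or viability under 70%; inactive = Her2 level above the set limit.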
# System: not listed separately
# Test: reducers of endogenous Her2 protein level, primary screen, SKBR3 breast tumor cells, AlphaScreen, ATP viability (AID 461);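 for Her2 level: lower value means less Her2 protein in the cells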;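 for viability: percent of carrier control wells set as 100% viability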
# Details: 18-24 h, measured here: SKBR3 viability, ATP luminescence, at 10 µM
row,Structure (SMILES),viability [%]
1,Cn1c(=O)c2c(nc(N3CCCCC3)n2CCSc2nc3ccccc3o2)n(C)c1=O,100
2,CCOC(=O)C1=C(C)N=c2s/c(=C\c3cccn3C)c(=O)n2C1c1cccc(OC)c1OC (stereo not given),89
3,C=CCn1c(SCC(=O)O)nnc1-c1cccc(Cl)c1,116
4,Cc1ccc(S(=O)(=O)N2CCC(C(=O)NCCN3CCCCCC3)CC2)cc1,91
5,CCOC(=O)c1sc(N2C(=O)C(O)=C(C(=O)c3ccco3)C2c2ccccc2)nc1C (stereo not given),101
6,COc1cc(C)nc(NS(=O)(=O)c2ccc(C)cc2)n1,122
7,CCCCC(=O)Nc1nn(CCC)c2nc3ccccc3cc12,94
8,CCCCCOC(=O)CSc1nnc(-c2cc(OC)c(OC)c(OC)c2)o1,84.5
9,O=C(CN1CCN(C(=O)c2ccccc2)CC1)Nc1ncc(Br)cc1Br,76.5
10,O=C(c1ccc2c(c1)OCCO2)C1CCN(C(=O)c2ccc(F)cc2)CC1,102
11,Cc1cc2c(c(=O)n1CCc1ccccc1)C(C(C)C)C(C#N)=C(N)O2 (stereo not given),95
12,Cc1cc(NC(=O)Cn2cnc3c(cnn3C(C)(C)C)c2=O)no1,91.5
13,O=C(OCCCCN1C(=O)c2ccccc2C1=O)c1n[nH]c2ccccc12,92.5
14,CCOC(=O)CSc1nnc(-c2ccccc2OC)o1,116
15,O=C(Nn1cnnc1)c1cc2c(s1)CCCC2,100
16,Cc1cc2nc(C3CCN(CC4COc5ccccc5O4)CC3)[nH]c2cc1C (stereo not given),98.5
17,CCOc1ccc(S(=O)(=O)Nc2cccc(Cl)c2)cc1,86
18,O=C(OCc1nnc(-c2ccccc2)o1)c1ccc2ccccc2n1,106
19,COc1ccc(-c2nnc3sc(-c4c(OC)cccc4OC)nn23)cc1,105
20,CC1=Nn2c(nnc2-c2cc(-c3ccccc3)n[nH]2)SC1,97.5

row,Structure (SMILES),viability [%]
1,COc1cccc(C2C(C#N)=C(N)OC3=C2C(=O)CCC3)c1OC(=O)c1ccco1 (stereo not given),106
2,CCN(C1CCCCC1)S(=O)(=O)c1ccc(OC)c(C)c1,99
3,O=C(C1CC1)N1CCc2cc(S(=O)(=O)N(CCO)Cc3ccccc3)ccc21,94
4,COc1ccc(Cl)cc1S(=O)(=O)n1cnc2ccccc21,99
5,CCOC(=O)C(CC)Sc1nc2c(c(=O)[nH]c(=O)n2C)n1C/C=C(/C)Cl (stereo not given),97.5
6,Cc1cc2c(c(=O)o1)C(Cc1ccccc1)C(C#N)=C(N)O2 (stereo not given),94
7,Cc1nc2scc(-c3cccs3)c2c(=O)n1-n1cccc1,92
8,Cc1cc(-n2c(C)cc(C(=O)CSc3nc4ccccc4c(=O)n3Cc3ccco3)c2C)no1,105
9,N#Cc1c(NC(=O)c2ccc(Br)o2)n(-c2ccccc2)c2nc3ccccc3nc12,86.5
10,CCC1C(=O)n2nc(-c3ccccc3)cc2N=C1C (stereo not given),106
11,O=C(CN1C(=O)CSC1=O)N1CCc2ccccc2C1,100
12,C1CCc2nnc(-c3nnc4n3CCCCC4)n2CC1,86.5
13,O=C(CCCCCn1c(SCc2ccncc2)nc2ccccc2c1=O)NCc1ccco1,80.5
14,CCSc1nnc(NC(=O)c2nn(C(C)C)c(=O)c3ccccc23)s1,99
15,CN(C)c1ccc2c(c1)OC(N)=C(C#N)C2c1cccc(F)c1 (stereo not given),92
16,CN(C)c1ccc(NC(=O)c2cc3c(=O)n4ccccc4nc3n2C)cc1,87.5
17,CC(CN1CCN(C)CC1)OC(=O)c1ccc(Cl)cc1Cl (stereo not given),127
18,COc1ccccc1Nc1ncnc2c1cnn2-c1cccc(C)c1,94.5
19,NCCN1CCN(CCN)CC1,106
20,CCOc1ccc2nc(NC(=O)CSc3nnnn3C3CCCCC3)sc2c1,92

# Target: Receptor tyrosine-protein kinase erbB-2 (Homo sapiens) (UniProt P04626)
# Test: as above
# Details: 18-24 h, at 10 µM, stronger effect = lower value
# Chain of Receptor tyrosine-protein kinase erbB-2 (Homo sapiens) (P04626 whole entry, looked up): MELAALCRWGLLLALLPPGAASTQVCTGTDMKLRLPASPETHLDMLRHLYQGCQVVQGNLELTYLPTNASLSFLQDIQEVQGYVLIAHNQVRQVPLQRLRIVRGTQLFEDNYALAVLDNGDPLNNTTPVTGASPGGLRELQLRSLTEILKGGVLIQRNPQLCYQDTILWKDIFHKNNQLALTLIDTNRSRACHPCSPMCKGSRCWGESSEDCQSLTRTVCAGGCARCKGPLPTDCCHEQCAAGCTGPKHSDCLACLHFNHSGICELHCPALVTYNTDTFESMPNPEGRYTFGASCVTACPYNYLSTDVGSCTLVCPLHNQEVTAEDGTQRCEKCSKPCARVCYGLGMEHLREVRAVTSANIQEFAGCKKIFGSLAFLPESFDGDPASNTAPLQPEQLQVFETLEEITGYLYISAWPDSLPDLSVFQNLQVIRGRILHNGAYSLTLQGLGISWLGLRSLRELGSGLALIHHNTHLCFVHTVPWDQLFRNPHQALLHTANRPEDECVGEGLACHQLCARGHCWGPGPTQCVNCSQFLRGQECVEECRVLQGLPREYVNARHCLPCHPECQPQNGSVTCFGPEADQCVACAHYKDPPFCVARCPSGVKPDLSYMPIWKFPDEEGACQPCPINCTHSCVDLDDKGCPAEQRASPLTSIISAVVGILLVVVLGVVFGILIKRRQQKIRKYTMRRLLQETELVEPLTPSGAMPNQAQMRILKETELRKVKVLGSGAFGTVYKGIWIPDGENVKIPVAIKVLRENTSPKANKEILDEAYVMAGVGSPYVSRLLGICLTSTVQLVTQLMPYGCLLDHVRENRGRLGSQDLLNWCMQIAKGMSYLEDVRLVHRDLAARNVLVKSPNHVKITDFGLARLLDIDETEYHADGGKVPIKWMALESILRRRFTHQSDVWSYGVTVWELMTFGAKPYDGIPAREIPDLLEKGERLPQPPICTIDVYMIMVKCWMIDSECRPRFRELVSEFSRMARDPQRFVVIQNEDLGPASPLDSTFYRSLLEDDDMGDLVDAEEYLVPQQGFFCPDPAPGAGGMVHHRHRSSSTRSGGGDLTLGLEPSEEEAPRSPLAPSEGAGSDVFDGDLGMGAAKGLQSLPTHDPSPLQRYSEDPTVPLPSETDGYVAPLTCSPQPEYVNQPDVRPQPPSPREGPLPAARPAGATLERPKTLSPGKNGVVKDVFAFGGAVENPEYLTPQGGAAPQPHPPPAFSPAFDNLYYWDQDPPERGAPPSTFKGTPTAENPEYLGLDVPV
row,Structure (SMILES),Her2 level
1,Cn1c(=O)c2c(nc(N3CCCCC3)n2CCSc2nc3ccccc3o2)n(C)c1=O,105% (inactive)
2,CCOC(=O)C1=C(C)N=c2s/c(=C\c3cccn3C)c(=O)n2C1c1cccc(OC)c1OC (stereo not given),87% (inactive)
3,C=CCn1c(SCC(=O)O)nnc1-c1cccc(Cl)c1,107% (inactive)
4,Cc1ccc(S(=O)(=O)N2CCC(C(=O)NCCN3CCCCCC3)CC2)cc1,93.5% (inactive)
5,CCOC(=O)c1sc(N2C(=O)C(O)=C(C(=O)c3ccco3)C2c2ccccc2)nc1C (stereo not given),83.5% (inactive)
6,COc1cc(C)nc(NS(=O)(=O)c2ccc(C)cc2)n1,88% (inactive)
7,CCCCC(=O)Nc1nn(CCC)c2nc3ccccc3cc12,92% (inactive)
8,CCCCCOC(=O)CSc1nnc(-c2cc(OC)c(OC)c(OC)c2)o1,69.5% (inactive)
9,O=C(CN1CCN(C(=O)c2ccccc2)CC1)Nc1ncc(Br)cc1Br,100% (inactive)
10,O=C(c1ccc2c(c1)OCCO2)C1CCN(C(=O)c2ccc(F)cc2)CC1,111% (inactive)
11,Cc1cc2c(c(=O)n1CCc1ccccc1)C(C(C)C)C(C#N)=C(N)O2 (stereo not given),87% (inactive)
12,Cc1cc(NC(=O)Cn2cnc3c(cnn3C(C)(C)C)c2=O)no1,100% (inactive)
13,O=C(OCCCCN1C(=O)c2ccccc2C1=O)c1n[nH]c2ccccc12,86% (inactive)
14,CCOC(=O)CSc1nnc(-c2ccccc2OC)o1,96% (inactive)
15,O=C(Nn1cnnc1)c1cc2c(s1)CCCC2,95.5% (inactive)
16,Cc1cc2nc(C3CCN(CC4COc5ccccc5O4)CC3)[nH]c2cc1C (stereo not given),87.5% (inactive)
17,CCOc1ccc(S(=O)(=O)Nc2cccc(Cl)c2)cc1,74.5% (inactive)
18,O=C(OCc1nnc(-c2ccccc2)o1)c1ccc2ccccc2n1,116% (inactive)
19,COc1ccc(-c2nnc3sc(-c4c(OC)cccc4OC)nn23)cc1,93.5% (inactive)
20,CC1=Nn2c(nnc2-c2cc(-c3ccccc3)n[nH]2)SC1,78% (inactive)

row,Structure (SMILES),Her2 level
1,COc1cccc(C2C(C#N)=C(N)OC3=C2C(=O)CCC3)c1OC(=O)c1ccco1 (stereo not given),84% (inactive)
2,CCN(C1CCCCC1)S(=O)(=O)c1ccc(OC)c(C)c1,108% (inactive)
3,O=C(C1CC1)N1CCc2cc(S(=O)(=O)N(CCO)Cc3ccccc3)ccc21,102% (inactive)
4,COc1ccc(Cl)cc1S(=O)(=O)n1cnc2ccccc21,106% (inactive)
5,CCOC(=O)C(CC)Sc1nc2c(c(=O)[nH]c(=O)n2C)n1C/C=C(/C)Cl (stereo not given),83% (inactive)
6,Cc1cc2c(c(=O)o1)C(Cc1ccccc1)C(C#N)=C(N)O2 (stereo not given),96% (inactive)
7,Cc1nc2scc(-c3cccs3)c2c(=O)n1-n1cccc1,107% (inactive)
8,Cc1cc(-n2c(C)cc(C(=O)CSc3nc4ccccc4c(=O)n3Cc3ccco3)c2C)no1,83.5% (inactive)
9,N#Cc1c(NC(=O)c2ccc(Br)o2)n(-c2ccccc2)c2nc3ccccc3nc12,77% (inactive)
10,CCC1C(=O)n2nc(-c3ccccc3)cc2N=C1C (stereo not given),66.5% (inactive)
11,O=C(CN1C(=O)CSC1=O)N1CCc2ccccc2C1,98% (inactive)
12,C1CCc2nnc(-c3nnc4n3CCCCC4)n2CC1,99.5% (inactive)
13,O=C(CCCCCn1c(SCc2ccncc2)nc2ccccc2c1=O)NCc1ccco1,70.5% (inactive)
14,CCSc1nnc(NC(=O)c2nn(C(C)C)c(=O)c3ccccc23)s1,77.5% (inactive)
15,CN(C)c1ccc2c(c1)OC(N)=C(C#N)C2c1cccc(F)c1 (stereo not given),90.5% (inactive)
16,CN(C)c1ccc(NC(=O)c2cc3c(=O)n4ccccc4nc3n2C)cc1,72.5% (inactive)
17,CC(CN1CCN(C)CC1)OC(=O)c1ccc(Cl)cc1Cl (stereo not given),90.5% (inactive)
18,COc1ccccc1Nc1ncnc2c1cnn2-c1cccc(C)c1,88.5% (inactive)
19,NCCN1CCN(CCN)CC1,77% (inactive)
20,CCOc1ccc2nc(NC(=O)CSc3nnnn3C3CCCCC3)sc2c1,108% (inactive)
